Screening data as filed in PubChem BioAssay.
HT1080-NT tox = qHTS for induction of synthetic lethality in tumor cells producing 2HG: qHTS for the HT-1080-NT fibrosarcoma cell line. AID 686970, 2013. 360,000 compounds, 1.6% hits. Potency, µM (titrated, usually from 46.1 µM), most hits filed as cytotoxic. HT-1080-NT fibrosarcoma viability, CellTiter-Glo ATP luminescence, 48 h;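 note: NT is the 2HG producing partner of a matched IDH1 knockdown line; nearly all actives have a fitted effect of over 55% in size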
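Toxicity toward the 2HG-producing NT line was scored as %Activity, normalised to DMSO and no-cell wells, from CellTiter-Glo luminescence after 48 hours' treatment.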
KB-3-1 cytotox = qHTS assay for MDR1-selective chemotherapeutics: Primary screen using the parental adenocarcinoma cell KB-3-1. KB-3-1 viability, CellTiter-Glo ATP luminescence, 72 h. Potency, µM (series often up to 46.1 µM), most hits filed as cytotoxic. 400,000 compounds, 1.4% hits; note: nearly all actives have a fitted effect of over 60% in size
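Cells are dispensed, compounds pinned in, plates held at 37 °C for 72 h, then CellTiter-Glo is added and luminescence read after 10 minutes. Cell line: parental KB-3-1 in phenol-red-free DMEM, 10% FBS.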
ATXN viability = Viability Counterscreen for Primary qHTS for Inhibitors of ATXN expression; AID 651635, 2014; 400,000 compounds, 0.49% hits; Potency, µM (top dose mostly 56.7 µM), actives largely listed as cytotoxic; S2 cells (HEK-293 line with an ATXN2-luciferase reporter) viability, CellTiter-Fluor protease fluorescence, 24 h; note: nearly all actives have a fitted effect of over 40% in size
HT1080 IDH1KD tx = qHTS for induction of synthetic lethality in tumor cells producing 2HG: qHTS for the HT-1080-IDH1KD cell line; HT-1080 IDH1 knockdown viability, ATP luminescence, 48 h; Potency, µM (titrated, usually from 46.1 µM), most hits filed as cytotoxic; 360,000 compounds, 2% hits; AID 686971, 2013
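In this qHTS, HT-1080 cells depleted of IDH1 are exposed for 48 h at 37 °C to compound titrations. Toxicity is scored from CellTiter-Glo luminescence, with DMSO as full viability and medium alone as none.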
KB-V1 MDR tox = qHTS assay for MDR1-selective chemotherapeutics: Primary screen using the drug-selected MDR subline cells KB-V1; KB-V1 MDR cells viability, CellTiter-Glo, 72 h; Potency, µM (titrated, usually from 46.1 µM), most hits filed as cytotoxic; 400,000 compounds, 3.4% hits; AID 1347076, 2019; note: nearly all actives have a fitted effect of over 60% in size
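Potencies derive from concentration-effect curves fitted to normalized luminescence (CellTiter-Glo) of KB-V1 cells treated for 72 h at 37 degrees C in phenol-red-free DMEM containing 10% FBS.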
ATXN2 expr inh = Primary qHTS for Inhibitors of ATXN expression; Potency, µM (doses to about 57 µM), most hits filed as inhibitors; HEK-293 ATXN2-luciferase reporter, luminescence, 24 h; 360,000 compounds, 0.72% hits; note: nearly all actives have a fitted effect of over 55% in size
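qHTS (up to 57 uM final) was run with 24 h compound exposure of reporter cells at 37 °C. Each well was multiplexed: SteadyGlo luminescence measured ATXN2-luciferase expression after a fluorogenic Gly-Phe-AFC viability readout (25 uM final).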
Each line names hits and unclear results; the compound was inactive in the other large screens. In the library only some 6.2% were active in any assay of this set; here they are far more common. Calls come from the whole dose curve; as a rule, active = well fitted curve in the direction sought with a large enough effect; inconclusive = small, poorly fitted or top-dose-only effect, or another doubt; inactive = no such curve, though single readings can be large; an effect the other way counts as inactive or inconclusive.

CN(C)c1ccc(/C=C(\NC(=O)c2ccccc2)C(=O)NCc2cccnc2)cc1	ATXN viability inconclusive
CC1CC(C)(C)CC2(C1)NC(=O)N(CC(=O)NC1CCCc3ccccc31)C2=O (stereo not given)	KB-V1 MDR tox 21µM
COc1ccc(-c2noc(-c3ccc(NCc4ccc(C)cc4)c([N+](=O)[O-])c3)n2)cc1OC	none (no result: HT1080-NT tox, HT1080 IDH1KD tx)
Cc1ccc2c(c1)N(CC(=O)N1CCCCC1)C(=O)CO2	KB-3-1 cytotox inconclusive, KB-V1 MDR tox inconclusive
CN(C)c1ccc2nc3c(=O)[nH]c(=O)nc-3n(CC(O)C(O)C(O)CO)c2c1 (stereo not given)	ATXN viability 13µM (no result: ATXN2 expr inh)
C1=C/C(=C2/C=Cc3ccccc32)c2ccccc2N1	KB-3-1 cytotox 4.61µM, KB-V1 MDR tox 2.31µM (no result: HT1080-NT tox, ATXN viability, HT1080 IDH1KD tx, ATXN2 expr inh)
CCOC(=O)c1cccc(NC(=O)CSc2nc3cc4ccccc4cc3[nH]2)c1	none (no result: HT1080-NT tox, HT1080 IDH1KD tx)
O=C(NCc1cccnc1)/C(=C/c1ccc(-c2cccc(Cl)c2)o1)S(=O)(=O)c1ccccc1	KB-V1 MDR tox inconclusive, ATXN2 expr inh inconclusive
Cn1cc([N+](=O)[O-])c(C(=O)Nc2nccs2)n1	HT1080-NT tox inconclusive, ATXN viability inconclusive, HT1080 IDH1KD tx inconclusive (no result: ATXN2 expr inh)
S=c1[nH]nc(Cc2ccccc2)n1Cc1ccco1	HT1080-NT tox 35µM, HT1080 IDH1KD tx inconclusive, KB-V1 MDR tox inconclusive
CCOC(=O)c1cc2occc2n1CC(=O)N1CCCc2ccccc21	KB-V1 MDR tox 16µM
Cn1cc([N+](=O)[O-])c(C(=O)Nc2ccc(-c3nc4ccccc4o3)cc2)n1	HT1080-NT tox inconclusive, KB-3-1 cytotox 18.4µM, HT1080 IDH1KD tx inconclusive, KB-V1 MDR tox 11.6µM (no result: ATXN2 expr inh)
Cc1cccc(C(=O)O/N=C(\N)Cc2ccc([N+](=O)[O-])cc2)c1	HT1080-NT tox inconclusive, KB-3-1 cytotox inconclusive, ATXN viability inconclusive, KB-V1 MDR tox inconclusive
Cc1ccc(-c2nc3sc(CCNC(=O)c4ccc(Br)o4)c(C)n3n2)cc1	ATXN2 expr inh inconclusive (no result: HT1080-NT tox, ATXN viability, HT1080 IDH1KD tx)
CC(C)CC(=O)NC(=S)Nc1ccc(S(=O)(=O)N2CCCC2)cc1	KB-V1 MDR tox inconclusive
O=C(C=Cc1ccccc1)CC(c1ccccc1)N1CCOCC1 (stereo not given)	HT1080-NT tox 4.1µM, KB-3-1 cytotox inconclusive, HT1080 IDH1KD tx inconclusive, ATXN2 expr inh inconclusive (no result: ATXN viability)
CCN(C(=O)CSc1nc2ccccc2nc1Cc1ccc(F)cc1)c1cccc(C)c1	ATXN viability inconclusive (no result: HT1080-NT tox, HT1080 IDH1KD tx)
COc1ccc2[nH]c3c(N4CCc5ccccc5C4)ncnc3c2c1	HT1080-NT tox 2.31µM, KB-3-1 cytotox 2.59µM, ATXN viability inconclusive, HT1080 IDH1KD tx 10.3µM, KB-V1 MDR tox 2.59µM, ATXN2 expr inh inconclusive
CCCc1nc2c3ccccc3ccn2c1Cc1cccc(Cl)c1	HT1080-NT tox 26µM, ATXN viability 35µM, HT1080 IDH1KD tx inconclusive
Cc1ccc(-c2nc(-c3cc4cccc(OCc5ccccc5F)c4oc3=O)no2)cc1	KB-V1 MDR tox inconclusive (no result: HT1080-NT tox, HT1080 IDH1KD tx)
COc1ccc(C2CC(=O)C3=C(C2)Nc2ncnn2C3c2ccccc2C)cc1 (stereo not given)	KB-V1 MDR tox 16µM
Cc1ccc(-c2ccc(S(=O)(=O)N3CCN(C)CC3)cc2)cc1	KB-V1 MDR tox 13µM
CC1CN(C(=O)c2ccc(Cl)c(S(=O)(=O)NCc3ccco3)c2)CC(C)O1 (stereo not given)	none
CN(C)c1ccc(/C=C/c2cc[n+](C)c3ccc4ccccc4c23)cc1	KB-3-1 cytotox 0.92µM, KB-V1 MDR tox inconclusive (no result: HT1080-NT tox, ATXN viability, HT1080 IDH1KD tx, ATXN2 expr inh)
CCN1C[C@@H]2[C@@H]3C(=O)N(Cc4ccccc4)C(=O)[C@@H]3[C@](Cc3ccccc3)(C1=O)N2C(=O)c1ccc(Cl)c(Cl)c1	KB-3-1 cytotox inconclusive, ATXN viability inconclusive, KB-V1 MDR tox 18µM, ATXN2 expr inh inconclusive
